# Test results from article PMC11062922 (Nature Chemical Biology, 2023).
# Where two headings read alike, the source gives them in different places.
# Tests used:
# Design in all cases: species or system human, MV4-11 + K-562 + COLO205 + SK-N-BE2 + OVCAR-8
# BTK = details: read-out: apparent Kd, compound concentrations: 100 nM and 1000 nM (sheet 'Samples'), n = 1
# CDK10 = details: read-out: apparent Kd, n = 1
# IRAK4 = details: read-out: apparent Kd, n = 1
# LCK = details: read-out: apparent Kd, compound concentrations: 100 nM and 1000 nM (sheet 'Samples'), n = 1
# MAP4K3 = details: read-out: apparent Kd, n = 1
# NEK9 = details: read-out: apparent Kd, compound concentrations: 100 nM and 1000 nM (sheet 'Samples'), n = 1
# PRKAA2 = details: read-out: apparent Kd, compound concentrations: 100 nM and 1000 nM (sheet 'Samples'), n = 1
# STK26 = details: read-out: apparent Kd, n = 1
# ULK1 = details: read-out: apparent Kd, compound concentrations: 100 nM and 1000 nM (sheet 'Samples'), n = 1
# EPHB1 = details: read-out: apparent Kd, compound concentrations: 100 nM and 1000 nM (sheet 'Samples'), n = 1
# MTOR = details: read-out: apparent Kd, n = 1
# AXL = details: read-out: apparent Kd, compound concentrations: 100 nM and 1000 nM (sheet 'Samples'), n = 1
# CSK = details: read-out: apparent Kd, compound concentrations: 100 nM and 1000 nM (sheet 'Samples'), n = 1
# EPHA1 = details: read-out: apparent Kd, compound concentrations: 100 nM and 1000 nM (sheet 'Samples'), n = 1
# ACVR1 = details: read-out: apparent Kd, n = 1
# MAP2K1 = details: read-out: apparent Kd, n = 1
# MAP4K2 = details: read-out: apparent Kd, n = 1
# PIK3C2A = details: read-out: apparent Kd, compound concentrations: 100 nM and 1000 nM (sheet 'Samples'), n = 1
# PRKCB = details: read-out: apparent Kd, n = 1
# MAP2K2 = details: read-out: apparent Kd, n = 1
# [1] = compound concentrations:100 nM and 1000 nM (sheet 'Samples')
compound,measurement,setting,value
COc1ccc(Nc2ncc(C#N)c(Nc3ccccc3C(N)=O)n2)cc1N1CCN(C)CC1.Cl [GSK1558669A],potency estimated from few doses,BTK; CATDS: 6.7250041234510503E-3,0.871 µM
same,potency estimated from few doses,"CDK10; compound concentrations: 100 nM and 1000 nM (sheet 'Samples'), CATDS: 6.1619993305959599E-3",1.45 µM
same,potency estimated from few doses,"IRAK4; compound concentrations: 100 nM and 1000 nM (sheet 'Samples'), CATDS: 1.0871423307460401E-2",0.148 µM
same,potency estimated from few doses,LCK; CATDS: 1.44418733031309E-2,0.0727 µM
same,potency estimated from few doses,"MAP4K3; compound concentrations: 100 nM and 1000 nM (sheet 'Samples'), CATDS: 1.16453060646116E-2",0.123 µM
same,potency estimated from few doses,NEK9; CATDS: 1.04770728264292E-2,0.164 µM
same,potency estimated from few doses,PRKAA2; CATDS: 3.3781833346765697E-2,0.0153 µM
same,potency estimated from few doses,"STK26; compound concentrations: 100 nM and 1000 nM (sheet 'Samples'), CATDS: 6.0521031511701004E-3",1.65 µM
same,potency estimated from few doses,ULK1; CATDS: 1.40188360119969E-2,0.0778 µM
CN(c1ccc(NC(=O)Nc2cccc(Cl)c2)cc1)c1ccnc(N)n1.Cl [GW830707A],potency estimated from few doses,BTK; CATDS: 1.93862363831281E-2,0.0581 µM
same,potency estimated from few doses,EPHB1; CATDS: 2.4630351484746099E-2,0.0312 µM
same,potency estimated from few doses,LCK; CATDS: 1.1469376819807401E-2,0.788 µM
same,potency estimated from few doses,"MTOR; compound concentrations: 100 nM and 1000 nM (sheet 'Samples'), CATDS: 2.8595787466671799E-2",0.0226 µM
Clc1cc(Cl)cc(Nc2ccnc(Nc3cc(Cl)cc(Cl)c3)n2)c1 [GSK175726A],potency estimated from few doses,AXL; CATDS: 8.4752300032334103E-3,1.71 µM
same,potency estimated from few doses,BTK; CATDS: 2.6199359146872301E-2,0.0821 µM
same,potency estimated from few doses,CSK; CATDS: 1.17668577174877E-2,0.462 µM
same,potency estimated from few doses,EPHA1; CATDS: 1.41379738320296E-2,0.28 µM
same,potency estimated from few doses,EPHB1; CATDS: 3.1891027827673897E-2,0.06 µM
same,potency estimated from few doses,LCK; CATDS: 2.0638344047220501E-2,0.125 µM
same,potency estimated from few doses,"MTOR; compound concentrations: 100 nM and 1000 nM (sheet 'Samples'), CATDS: 1.7554405068834999E-2",0.172 µM
same,potency estimated from few doses,PRKAA2; CATDS: 1.07442997812795E-2,0.618 µM
same,potency estimated from few doses,ULK1; CATDS: 8.5136949732422407E-3,1.67 µM
CCOC(=O)N1CCC(n2cnc(-c3ccc(F)cc3)c2-c2ccnc(N)n2)CC1 [SB-219952],potency estimated from few doses,AXL; CATDS: 1.0061198930866599E-2,0.853 µM
same,potency estimated from few doses,BTK; CATDS: 1.0743585683712699E-2,0.726 µM
same,potency estimated from few doses,CSK; CATDS: 1.06273677269496E-2,0.745 µM
same,potency estimated from few doses,EPHA1; CATDS: 1.16401500305403E-2,0.603 µM
same,potency estimated from few doses,EPHB1; CATDS: 1.10661154917942E-2,0.677 µM
same,potency estimated from few doses,LCK; CATDS: 1.05022707080212E-2,0.767 µM
same,potency estimated from few doses,PRKAA2; CATDS: 1.0917376994103299E-2,0.698 µM
same,potency estimated from few doses,ULK1; CATDS: 8.7591953148760202E-3,1.26 µM
Cl.Nc1c(C(=O)c2cccc(C#CCN3CCCCC3)c2)cnn1-c1ccc(F)cc1 [RO1154461-001],potency estimated from few doses,BTK; CATDS: 1.2670518401124599E-2,0.863 µM
same,potency estimated from few doses,CSK; CATDS: 1.25977312115917E-2,0.877 µM
same,potency estimated from few doses,EPHA1; CATDS: 1.62394808146854E-2,0.463 µM
same,potency estimated from few doses,EPHB1; CATDS: 2.02427776556733E-2,0.292 µM
same,potency estimated from few doses,LCK; CATDS: 1.3782974497271E-2,0.687 µM
same,potency estimated from few doses,PRKAA2; CATDS: 1.20335296051875E-2,1 µM
O=C1N=C(NCCc2ccc(Cl)cc2)S/C1=C\c1ccc2ncccc2c1 [RO4498479-000],potency estimated from few doses,"ACVR1; compound concentrations: 100 nM and 1000 nM (sheet 'Samples'), CATDS: 7.5426922392671601E-3",1.23 µM
same,potency estimated from few doses,AXL; CATDS: 1.04698651204191E-2,0.5 µM
same,potency estimated from few doses,BTK; CATDS: 1.35831068182147E-2,0.297 µM
same,potency estimated from few doses,CSK; CATDS: 1.24616497834408E-2,0.349 µM
same,potency estimated from few doses,EPHA1; CATDS: 1.45728088711572E-2,0.262 µM
same,potency estimated from few doses,EPHB1; CATDS: 1.3764533210370701E-2,0.29 µM
same,potency estimated from few doses,LCK; CATDS: 1.3202335772702E-2,0.313 µM
same,potency estimated from few doses,PRKAA2; CATDS: 9.27662971485879E-3,0.667 µM
same,potency estimated from few doses,ULK1; CATDS: 1.00048929217101E-2,0.555 µM
Cc1ccc(Nc2ccnc(Nc3ccc4c(c3)CS(=O)(=O)C4)n2)cc1O.Cl [GW579362A],potency estimated from few doses,"ACVR1; compound concentrations: 100 nM and 1000 nM (sheet 'Samples'), CATDS: 3.1800553905839801E-2",1.03 µM
same,potency estimated from few doses,"CDK10; compound concentrations: 100 nM and 1000 nM (sheet 'Samples'), CATDS: 3.9153038455417302E-2",0.602 µM
Cn1ncc2c(N)ncnc21 [SKF-18267],potency estimated from few doses,"ACVR1; compound concentrations: 100 nM and 1000 nM (sheet 'Samples'), CATDS: 5.7443356978904197E-3",0.627 µM
same,potency estimated from few doses,AXL; CATDS: 4.1647880989247304E-3,1.21 µM
same,potency estimated from few doses,BTK; CATDS: 5.3280284172791698E-3,0.72 µM
same,potency estimated from few doses,CSK; CATDS: 4.6419413759929496E-3,0.948 µM
same,potency estimated from few doses,EPHA1; CATDS: 6.5055673029188101E-3,0.506 µM
same,potency estimated from few doses,EPHB1; CATDS: 5.0582838235080502E-3,0.796 µM
same,potency estimated from few doses,"IRAK4; compound concentrations: 100 nM and 1000 nM (sheet 'Samples'), CATDS: 3.8610933772381499E-3",1.46 µM
same,potency estimated from few doses,"MAP2K1; compound concentrations: 100 nM and 1000 nM (sheet 'Samples'), CATDS: 3.7479108323340499E-3",1.59 µM
same,potency estimated from few doses,"MAP4K2; compound concentrations: 100 nM and 1000 nM (sheet 'Samples'), CATDS: 4.7977079984097802E-3",0.885 µM
same,potency estimated from few doses,"MAP4K3; compound concentrations: 100 nM and 1000 nM (sheet 'Samples'), CATDS: 3.8804201859816102E-3",1.45 µM
same,potency estimated from few doses,"MTOR; compound concentrations: 100 nM and 1000 nM (sheet 'Samples'), CATDS: 1.26439105920185E-2",0.192 µM
same,potency estimated from few doses,NEK9; CATDS: 5.3187042778019703E-3,0.722 µM
same,potency estimated from few doses,PIK3C2A; CATDS: 5.9586884702388498E-3,0.587 µM
same,potency estimated from few doses,"PRKCB; compound concentrations: 100 nM and 1000 nM (sheet 'Samples'), CATDS: 3.7264433576920599E-3",1.61 µM
same,potency estimated from few doses,ULK1; CATDS: 3.78452040785661E-3,1.55 µM
Cc1cccc(Nc2nc(N[C@H]3CCCC[C@H]3N)ncc2C(N)=O)c1.Cl [GSK986310C],potency estimated from few doses,MAP4K2; [1],2.08 µM
CNC(=O)c1ccccc1Nc1nc(Nc2ccc(N3CCOCC3)cc2)ncc1Cl.Cl [GSK1576028A],potency estimated from few doses,IRAK4; [1],0.593 µM
same,potency estimated from few doses,MAP4K3; [1],1.67 µM
same,potency estimated from few doses,STK26; [1],1.36 µM
Cc1ccc2c(-c3ccncc3)c(-c3ccc(F)cc3)nn2c1.Cl [GW461484A],potency estimated from few doses,CDK10; [1],1.41 µM
CN1C[C@@H]2Cn3c(c(C4=C(c5cn(C)c6ccccc56)C(=O)NC4=O)c4ccccc43)C[C@H]2C1.Cl [RO0320234-001],potency estimated from few doses,"PRKCB; compound concentrations: 100 nM and 1000 nM (sheet 'Samples'), CATDS: 3.7076657703329602E-2",0.0284 µM
Cc1cccc(-c2nc(Nc3ccncc3)c3sccc3n2)n1 [GW869641X],potency estimated from few doses,MAP4K2; [1],0.669 µM
CCn1c(-c2nonc2N)nc2c(C#CC(C)(C)O)nc(OCCN)cc21.CCn1c(-c2nonc2N)nc2c(C#CC(C)(C)O)nc(OCCN)cc21.Cl.Cl [GSK902056A],potency estimated from few doses,PRKCB; [1],1.98 µM
Cc1cccc(Nc2nc(N[C@H]3CCNC3)ncc2C(N)=O)c1.Cl [GSK2197149A],potency estimated from few doses,IRAK4; [1],1.57 µM
same,potency estimated from few doses,MTOR; [1],0.532 µM
CNCc1ccc(-c2cc(-c3nc(-c4ccc(S(=O)(=O)C(C)C)cc4)cnc3N)on2)cc1 [VE-822],potency estimated from few doses,ACVR1; [1],0.081 µM
same,potency estimated from few doses,MAP2K1; [1],2.12 µM
same,potency estimated from few doses,MAP2K2; [1],1.7 µM
CCN(CC)Cc1ccc(Nc2nccc(-c3cnn4ncccc34)n2)cc1 [GW780056X],potency estimated from few doses,NEK9; CATDS: 2.0464339173062999E-2,1.22 µM
CCn1c(-c2cccnc2O)nc2cnccc21 [SB-736715],potency estimated from few doses,"IRAK4; compound concentrations: 100 nM and 1000 nM (sheet 'Samples'), CATDS: 1.2053772539955101E-2",2.16 µM
same,potency estimated from few doses,"MAP2K1; compound concentrations: 100 nM and 1000 nM (sheet 'Samples'), CATDS: 1.2472945477492101E-2",1.98 µM
same,potency estimated from few doses,"MAP2K2; compound concentrations: 100 nM and 1000 nM (sheet 'Samples'), CATDS: 1.1967755653937401E-2",2.21 µM
same,potency estimated from few doses,"MAP4K3; compound concentrations: 100 nM and 1000 nM (sheet 'Samples'), CATDS: 1.18582584558427E-2",2.26 µM
same,potency estimated from few doses,"MTOR; compound concentrations: 100 nM and 1000 nM (sheet 'Samples'), CATDS: 2.4342706030032701E-2",0.547 µM
same,potency estimated from few doses,PIK3C2A; CATDS: 1.67467583314573E-2,1.04 µM
same,potency estimated from few doses,"STK26; compound concentrations: 100 nM and 1000 nM (sheet 'Samples'), CATDS: 1.4283028006721699E-2",1.44 µM
